High-throughput results deposited in PubChem BioAssay by several laboratories.
PKA-R2B act – activators of PKA-R2B holoenzyme, primary screen, biochemical, fluorescence polarization, Cy5-IP20, human; activation, % at 11.4 µM; hit rate 0.079% among 340,000; PKA-R2B holoenzyme dissociation; R2B truncated from residue 108, S112A mutant; 0% DMSO only, 100% 113 µM cGMP; cAMP-dependent protein kinase catalytic subunit beta (Homo sapiens) + cAMP-dependent …;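 active = activation above a cutoff set at the mean over all compounds plus 3 SD, cut at about 18% in these data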;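 note: higher means more holoenzyme dissociation and a rise in polarization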
Target sequence (P31323 whole entry, looked up, other chains not shown, the tested form may be a part): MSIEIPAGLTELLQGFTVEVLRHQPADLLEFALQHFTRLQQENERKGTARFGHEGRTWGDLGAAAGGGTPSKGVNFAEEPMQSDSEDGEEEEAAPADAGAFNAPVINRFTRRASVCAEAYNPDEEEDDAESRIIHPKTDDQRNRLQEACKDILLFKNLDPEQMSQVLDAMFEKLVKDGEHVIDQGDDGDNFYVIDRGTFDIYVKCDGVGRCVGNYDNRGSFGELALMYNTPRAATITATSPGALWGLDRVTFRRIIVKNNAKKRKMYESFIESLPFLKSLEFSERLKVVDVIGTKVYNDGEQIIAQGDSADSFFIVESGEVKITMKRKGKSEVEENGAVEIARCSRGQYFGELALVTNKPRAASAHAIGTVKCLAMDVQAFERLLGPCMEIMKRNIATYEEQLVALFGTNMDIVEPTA
PKA-R1A act – activators of PKA-R1A holoenzyme, primary screen, biochemical, fluorescence polarization, Cy5-IP20, bovine R1A, mouse PKAc; cAMP-dependent protein kinase type I-alpha regulatory subunit (Bos taurus) + …; PKA-R1A dissociation; scaled: DMSO 0%, 113 µM cGMP 100%; activation, % at 11.4 µM; hit rate 0.083% among 340,000;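 active = percent activation above the mean of all tested compounds plus 3 SD, cut at about 19% in these data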;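 note: higher means more PKAc released from R1A so a rise in polarization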
Neddylation inh – inhibitors of cullin neddylation, primary screen, biochemical, TR-FRET, uHTS, NAE and Ubc12; NEDD8-conjugating enzyme Ubc12 (Homo sapiens) + NEDD8-activating enzyme E1 regulatory …; calls only at 25 µM; hit rate 0.58% among 360,000; in the data active = inhibition above about 36%
PolyA inhibitor – polyadenylation inhibitors in yeast reporter cells, primary screen, luminescence, S. cerevisiae | hit rate 0.02% among 300,000 | S. cerevisiae SKY197-pL101 polyadenylation reporter, beta-gal luminescence; efflux-impaired pdr1/pdr3 knockout yeast; score 100 = 6 SD above DMSO | activity score, % at 12 µM;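 active = lowest replicate activity score at least 50, where 100 means six control SD above control mean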;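 note: yeast exposed to compound for 9 h at 30 °C; higher score means more reporter readthrough which indicates perturbed polyadenylation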
Neddyl conf – blockade of NEDD8 conjugation to cullin – biochemical, TR-FRET, single concentration, confirmation. shares compounds with Neddylation inh. TR-FRET cullin neddylation biochemical assay. calls only at 25 µM. hit rate 13% among 1,800. AID 652217, 2013; in the data active = inhibition above about 40%;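 note: neddylation substrate is the cullin 1 ring ligase complex with SKP2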
* = called active by the depositor; i = inactive; nt = no result shown; + = active, no number. Compounds with a hit are over-represented: about 0.72% of the library has one in this group of screens.

SMILES | PKA-R2B act | PKA-R1A act | Neddylation inh | PolyA inhibitor | Neddyl conf
Cc1ccc(-c2csc3nc(-c4ccncc4)[nH]c(=O)c23)cc1 | -4.0 | -7.4 | i | -1.9 | nt
Cc1cc(/C=C(\C#N)C(=O)NC2CCCCCC2)c(C)[nH]1 | -20.9 | 0.2 | i | -8.1 | nt
COC(=O)c1cc(=O)c2c(ccc3oc(=O)ccc32)[nH]1 | nt | nt | i | nt | nt
COc1ccc(/C(C)=N/Nc2nc(C)cc(-c3ccccc3)n2)cc1 | nt | nt | i | -15.7 | nt
Cn1nc(/C=C/c2ccccc2)ccc1=O | -3.3 | 4.6 | + | -0.3 | i
COc1ccc(/C=N/NC(=O)CNC(=O)COc2ccccc2)cc1 | 7.3 | 0.8 | i | 4.1 | nt
CCCc1cc(=O)n2c(nc3ccccc32)[nH]1 | 0.5 | 1.3 | + | -11.3 | nt
C=CCc1c(C)c(C#N)c2nc3ccccc3n2c1NCCN(C)C | -3.6 | 5.7 | + | -21.6 | nt
CCc1nnc(NC(=O)c2ccc(-c3ccc(Cl)cc3)o2)s1 | -4.6 | -9.7 | i | 22.3 | nt
CC(C)(CN1CCN(Cc2ccccc2)CC1)NS(=O)(=O)c1ccc(Cl)cc1 | 3.4 | 3.6 | i | -12.6 | nt
O=C(c1ccco1)N(CCO)Cc1cc2cc3c(cc2[nH]c1=O)OCO3 | -5.4 | -8.4 | i | 31.7 | nt
CCCCC1=CC2=CC(=O)C(C)(OC(=O)CC)C(=O)C2=CN1CCc1ccccn1 (stereo not given) | 1.2 | -15.7 | + | 7.0 | i
COc1cc(NC(=O)CC[C@H]2O[C@@H](n3cnc4c(NC(=O)c5ccccc5)ncnc43)[C@H](O)[C@@H]2O)cc(OC)c1OC | nt | nt | i | nt | nt
OC[C@@H]1CCCN1Cc1cn(-c2ccccc2)nc1-c1ccc2c(c1)OCO2 | 1.6 | -1.6 | + | -16.2 | i
O=C1c2ccc(-c3ccc4c(c3)C(=O)N(CCCO)C4=O)cc2C(=O)N1CCCO | -1.1 | -2.4 | + | 0.4 | i
CSCC(=O)NCC1(N(C)Cc2ccccc2)Cc2ccccc2C1 | -3.0 | 12.2 | i | 1.7 | nt
O=C(Nc1ccc2nc(-c3cccnc3)[nH]c2c1)C1CCCCC1 | 0.7 | 1.9 | + | -3.3 | i
O=C(COC(=O)c1cc(-c2ccc(F)cc2)nc2ccccc12)NCC1CCCO1 (stereo not given) | -11.2 | -6.8 | + | -19.4 | i
CC1Oc2ccccc2C=C1/C=N/NC(=O)c1ccccc1O (stereo not given) | -3.6 | 0.1 | + | -7.3 | i
O=c1ccc(/C=C/c2ccccc2)nn1Cc1ccccc1 | -5.7 | -7.5 | + | 10.4 | i
Nc1cccc(Oc2ccc3c(c2)C(=O)NC3=O)c1 | -16.6 | 6.4 | i | 12.3 | nt
COC(=O)c1ccc(C(=O)OC)c(=O)[nH]1 | 1.6 | 2.7 | + | 19.6 | nt
Cc1nn(-c2ccccc2)c(C)c1/C=N/NC(=O)c1ccccc1O | -8.9 | -3.7 | i | -9.2 | nt
COc1ccc(C(=O)NC(=S)NNC(=O)[C@H]2C[C@@H]2c2ccccc2)cc1OC | 3.6 | 7.0 | + | -5.4 | i
O=C(COC(=O)c1ccccc1)Nc1cc(S(=O)(=O)N2CCCCCC2)ccc1Cl | -7.0 | -4.9 | i | nt | nt
SMILES | PKA-R2B act | PKA-R1A act | Neddylation inh | PolyA inhibitor | Neddyl conf
Cc1ccc(C(O)c2ncc(-c3cccc4ccccc34)[nH]2)cc1F (stereo not given) | nt | nt | + | nt | i
O=C(c1cccc(Br)c1)N1CCN(c2ccc(N3CCOCC3)nn2)CC1 | 1.3 | 5.7 | + | 1.4 | nt
COCCNc1c2c(c(C#N)c3nc4ccccc4n13)CCCC2 | 7.2 | 5.3 | + | -34.2 | +
CN(C)CCN(Cc1cc2cc3c(cc2[nH]c1=O)OCO3)C(=S)NCC1CCCO1 (stereo not given) | -2.1 | 2.1 | + | 5.7 | i
CCCCc1c(C)[nH]c2nc3ccccc3n2c1=O | -3.7 | 9.2 | nt | -22.4 | nt
NNC(=O)c1oc2nc(-c3ccc(Cl)cc3)cc(-c3ccccc3)c2c1N | -3.1 | 3.6 | + | 23.4 | i
CCN(CC)CCCNC(=O)c1cc2c(=O)n(C)c3ccccc3c2n1C | -8.2 | -3.5 | + | -5.4 | i
O=C(NNC1=Nc2ccccc2SC1)c1cccc([N+](=O)[O-])c1 | nt | nt | + | 13.3 | i
CC(N=C1NS(=O)(=O)c2ccccc21)C(=O)NCc1ccc(F)cc1 (stereo not given) | 0.5 | 9.0 | i | nt | nt
CCCOC(=O)C1=C(C)N(C)C(=O)NC1c1cc2c(cc1[N+](=O)[O-])OCO2 (stereo not given) | 3.1 | -6.4 | + | -4.4 | i
COc1ccc(-c2nn(-c3ccccc3)cc2CO)cc1OC | 3.5 | -0.5 | + | 4.4 | i
C[C@H]1CCC[C@]2(CC(=O)c3cc(F)ccc3O2)C1 | 3.9 | -0.7 | i | -4.6 | nt
C#Cc1ccc([C@H]2C=C(C(=O)NCc3nc4ccccc4[nH]3)O[C@@H](OCc3ccc(CO)cc3)C2)cc1 | 2.9 | -14.1 | i | 9.5 | nt
CC(C)NC[C@@H](O)COc1ccc(CC(N)=O)cc1 | 6.3 | -0.6 | i | 22.1 | nt
NCCCCCNC(=O)c1[nH]cnc1C(=O)N[C@@H](Cc1ccccc1)C(=O)OCc1ccccc1 | -7.8 | 3.0 | i | nt | nt
CCN1CCN(S(=O)(=O)c2ccc(Cl)c(C(=O)N(C)Cc3cccc(Cl)c3Cl)c2)CC1 | -1.6 | 1.5 | i | -8.9 | nt
Cc1cc(Br)ccc1OCCCCN1CCCCC1 | 10.5 | 0.5 | i | -55.2 | nt
CCOc1ccc(/C=C/C(=O)Nc2ccc(C(N)=O)cc2)cc1OC | 5.7 | 7.6 | nt | 1.7 | nt
Cc1ccc2nc3c(cc(C(=O)NCc4ccco4)c(=N)n3Cc3ccco3)c(=O)n2c1 | -6.4 | -12.0 | + | -14.6 | i
COC(=O)c1cc(OC)c(OC)cc1NCC(=O)Nc1ccc(C)cc1 | -8.5 | 0.3 | + | -6.0 | nt
O=C(CCC(=O)Nc1cccc([N+](=O)[O-])c1)N/N=C/c1cccs1 | -14.5 | -9.4 | i | nt | nt
COc1ccc2oc(C(=O)OCC(=O)NC3CCCCC3)c(C)c2c1 | -10.8 | 0.3 | + | -6.9 | i
COc1cccc(C(=O)N2CCN(c3ccc(N4CCOCC4)nn3)CC2)c1 | -14.3 | -17.7 | + | 18.2 | nt
Cc1nc(/C=C/c2ccccc2)cc(/C=C/c2ccccc2)n1 | -7.1 | 1.8 | i | -6.9 | nt
COc1ccccc1N1CCN(CC(O)c2ccc3cc[nH]c3c2)CC1 (stereo not given) | -1.2 | -3.0 | + | 4.0 | i
